From PubChem BioAssay (Tox21)
Values joined by “and” are separate entries in the source; they are usually repeats but may differ in a detail not shown here. Equal entries are not always repeated. Results filed as inconclusive are left out. Entries that show only a call come without a potency. Active and inactive are the calls of the source. Calls come from the whole dose curve; as a rule, active = well fitted cell-killing curve with a large enough effect in the repeat runs; inconclusive = weak or mixed curves, or effect the other way; inactive = flat fitted curve, though single readings scatter.

test: qHTS assay to identify small molecule antagonists of the constitutive androstane receptor (CAR) signaling pathway - cell viability counter screen (AID 1224837); conditions: HepG2-CYP2B6-hCAR viability, CellTiter-Fluor, 23 h, co-treated with 50 nM CITCO; series mostly up to 92.4 µM; note: nearly all actives have a fitted effect of over 45% in size
Text: National Center for Advancing Translational Sciences [NCATS]
NIH Chemical Genomics Center [NCGC]
U.S. Environmental Protection Agency [EPA]
National Institutes of Environmental Health Sciences [NIEHS]
National Toxicology Program [NTP]
U.S. Food and Drug Administration [FDA]
The constitutive androstane receptor (CAR) is a nuclear receptor which regulates multiple drug metabolizing enzymes (DMEs) and transporters. Activating CAR will generally increase the transcription and subsequent translation of CYP2B6 and CYP3A4. These two DMEs represent about 50% of the drug metabolizing potential in the body. When CAR is deactivated, the metabolizing potential in the body will decrease, subsequently increasing the toxicity in the body or lowering the therapeutic potential of a pro-drug. Recently, there have also been studies performed indicating CARs role in energy metabolism and cancer therapy. Therefore, inhibiting CARs activity could have a potential effect on diabetes and cancer. Identifying environmental toxins and compounds which modulate CAR, through the use of the Tox21 10K compound collection, will be an important step in determining the toxicity and potential therapeutic effects these factors will have on the human body. To differentiate true CAR antagonists from cytotoxic substances, the assay is multiplexed with a cell viability assay.
Tox21 Assay Protocol Summary:
A double-stable (hCAR and CYP2B6-2.2kb) transfected cell line, derived from human hepatoma (HepG2) cells, was utilized for the duration of the quantitative high-throughput screens. The HepG2-CYP2B6-hCAR cells were dispensed at 2500 cells/4 uL/well in 1536-well white solid bottom plates using a Multidrop Combi. After the assay plates were incubated at 37 C/5% CO2 for 4 hrs, 23 nL of compounds at 15 concentrations (from 5-48 columns) or positive control (from 1 to 4 columns) were transferred to the assay plates using a Pintool station. One uL of CITCO (final concentration = 50 nM) was added, using a Flying Reagent Dispenser, inside each well. After a 23 hr incubation period at 37 C/5% CO2, 1 uL of CellTiter-Fluor reagent was added into each well of the assay plates using a Flying Reagent Dispenser. The fluorescence intensity in the plates was then measured using a ViewLux plate reader.
Potency is the fitted concentration of half-maximal effect.

Row | Structure (SMILES) | Potency
1 | CCOP(=S)(OCC)SCS(=O)(=O)CC | inactive
2 | CCS(=O)(=O)c1cccnc1S(=O)(=O)NC(=O)Nc1nc(OC)cc(OC)n1 | inactive
3 | CCC(C)c1cc([N+](=O)[O-])cc([N+](=O)[O-])c1OC(=O)C=C(C)C (stereo not given) | 61.1 µM (active)
4 | CC[C@H](C)[C@H]1O[C@]2(C=C[C@@H]1C)C[C@@H]1C[C@@H](C/C=C(\C)[C@@H](O[C@H]3C[C@H](OC)[C@@H](O[C@H]4C[C@H](OC)[C@@H](O)[C@H](C)O4)[C@H](C)O3)[C@@H](C)/C=C/C=C3\CO[C@@H]4[C@H](O)C(C)=C[C@@H](C(=O)O1)[C@]34O)O2 | 32.2 µM (active)
5 | O=[N+]([O-])c1ccc(Oc2ccc(C(F)(F)F)cc2[N+](=O)[O-])cc1 | inactive
6 | CCCCCCCCCCCCCCCC[n+]1ccccc1 | 32 µM (active) and 15.4 µM (active) and 19.1 µM (active)
7 | Oc1cccc(-c2ccccc2)c1 | inactive
8 | COC(=O)N(C(=O)N1CO[C@@]2(C(=O)OC)Cc3cc(Cl)ccc3C2=N1)c1ccc(OC(F)(F)F)cc1 | inactive
9 | Cc1cc(C)c(C2=C(OC(=O)CC(C)(C)C)C3(CCCC3)OC2=O)c(C)c1 | inactive
10 | CC(C)(COCC1CO1)COCC1CO1 (stereo not given) | inactive
11 | Cc1cc(C(F)(C(F)(F)F)C(F)(F)F)ccc1NC(=O)c1cccc(I)c1C(=O)NC(C)(C)CS(C)(=O)=O | inactive
12 | CCCCCCCCCCCCCCC(Br)C(=O)O (stereo not given) | inactive
13 | CC(O)C#N (stereo not given) | inactive
14 | CCCN(CCC)c1c([N+](=O)[O-])cc(S(N)(=O)=O)cc1[N+](=O)[O-] | 65.2 µM (active)
15 | O=C1c2ccccc2C(=O)C1C(=O)C(c1ccccc1)c1ccc(Cl)cc1 (stereo not given) | inactive
16 | CC(=O)[O-].[Tl+] | inactive
17 | O=C1NCN(c2ccccc2)C12CCN(CC1COc3ccccc3O1)CC2 (stereo not given) | inactive
18 | CCCCOP(=O)(CCCC)OCCCC | inactive
19 | O=[N+]([O-])c1cc([N+](=O)[O-])c2ccccc2c1 | inactive
20 | CCCN(CC)CC1COC2(CCC(C(C)(C)C)CC2)O1 (stereo not given) | inactive

Row | Structure (SMILES) | Potency
21 | CCN(CC)c1c([N+](=O)[O-])cc(C(F)(F)F)c(N)c1[N+](=O)[O-] | inactive
22 | CCCSP(=O)(OCC)SCCC | inactive
23 | CCc1ccccc1C | inactive
24 | COC(=O)N(C(=O)N1COC2(C(=O)OC)Cc3cc(Cl)ccc3C2=N1)c1ccc(OC(F)(F)F)cc1 (stereo not given) | inactive
25 | CCCCN(CCCC)C(=S)[S-].CCCCN(CCCC)C(=S)[S-].[Zn+2] | 21.7 µM (active)
26 | N#C/C=C/C#N | inactive
27 | CCOC(=O)OC1=C(c2cc(C)ccc2C)C(=O)NC12CCC(OC)CC2 (stereo not given) | inactive
28 | Oc1ccccc1Br | inactive
29 | CCCCCCCCCCCCCN1CC(C)OC(C)C1 (stereo not given) | inactive
30 | CCCCCCCCCCBr | inactive
31 | N#Cc1ccccc1N | inactive
32 | O=c1ssc(Cl)c1Cl | 54.5 µM (active)
33 | Clc1ccc(C(c2ccccc2Cl)C(Cl)(Cl)Cl)cc1 (stereo not given) | inactive
34 | CC(Cc1ccc(C(C)(C)C)cc1)CN1C[C@@H](C)O[C@@H](C)C1 (stereo not given in full) | inactive
35 | CC(C)(c1ccc(O)c(-c2ccccc2)c1)c1ccc(O)c(-c2ccccc2)c1 | 68.6 µM (active)
36 | CC(=[OH+])/C=C(/C)[O-].CC(=[OH+])/C=C(\C)[O-].CC(=[OH+])/C=C(\C)[O-].[Fe] | inactive
37 | C[CH2][Hg][N]1C(=O)C2C(C1=O)C1(Cl)C(Cl)=C(Cl)C2(Cl)C1(Cl)Cl (stereo not given) | 13 µM (active)
38 | CC1(C)CC/C(=C/c2ccc(Cl)cc2)C1(O)Cn1cncn1 (stereo not given) | 68.2 µM (active)
39 | ClCc1ccccc1CCl | inactive
40 | O=C(CCCN1CCC2(CC1)C(=O)NCN2c1ccccc1)c1ccc(F)cc1 | 3.35 µM (active)
